Consider four compounds from PubChem BioAssay.

Several values for one entry are separate records, joined by “and”; a condition that tells them apart may be missing. Equal entries are not always repeated. Activity calls are given as the source filed them. Rule as the data show it, unless noted: active = parasite load remaining mostly below about 12% (no sharp cut-off); inactive = mostly above about 10%.

The nature of test [1]: P. berghei load reduction in hepatocytes – cell-based, HepG2, luciferase luminescence, HepG2 viability, primary screen (AID 624349).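 Also: 100% = mean of DMSO negative control wells on the same plate.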 The following applies: P. berghei liver stage in HepG2, luciferase luminescence, concentration not given here; parasite load remaining: stronger effect = lower value; viability: measured here: HepG2 viability without parasites.
The nature of test [2]: Wnt pathway potentiators raising nuclear beta-catenin – imaging, WNT3A-conditioned medium, mouse C2C12, NPC library, primary screen (AID 1117326; in the data active = nuclear beta-catenin stimulation mostly above about 4.2%, no sharp cut-off; inactive = mostly below about 10%). The following applies: stronger effect = higher value.
Test [3] is described as follows: stimulators of insulin release from INS-1E, primary screen, cell-based, 5 mM glucose, NPC library (AID 1117329;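 active = compound raises insulin release from rat beta cells at 5 mM glucose, no numeric limit stated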). The following applies: rat INS-1E insulin secretion, at 10 µM, stronger effect = higher value.
Test [4] can be described thus: growth inhibition of GSK3B-pretreated HCT116 cells – cell-based, CellTiter-Glo, 0.2 to 20 µM (AID 1117336;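 active = compounds lowering colon cancer cell viability after pretreatment blocking the GSK3B kinase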). The following applies: HCT116 viability after GSK3B inhibitor, at 20 µM, stronger effect = higher value.
Test [5] is described as follows: inhibition of endothelial tube formation, primary screen, imaging, VEGF stimulated, CD31 staining, tube area, NPC library (AID 1117340;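 active = compound that reduces growth-factor-driven endothelial tube area in a mixed cell culture, no cutoff stated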). The following applies: VEGF-stimulated ADSC/ECFC co-culture, at 10 µM, stronger effect = higher value.
The nature of test [6]: GLP1 release stimulators, primary, NCI-H716, NPC library (AID 1117341;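 active = compound raises GLP1 secretion from the human gut endocrine cells, with no numeric limit stated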). The following applies: NCI-H716 cells, at 10 µM, stronger effect = higher value.
Test [7] is described as follows: HCT116 colon cancer cell growth inhibition, primary screen, CellTiter-Glo luminescence, NPC library (AID 1117342;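 active = compounds that lower survival of HCT116 colon cancer cells in the luminescence readout, no numeric limit stated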). The following applies: at 20 µM (top of the series).
The nature of test [8]: reduced SW480 viability measured with CellTiter-Glo, NPC library, primary (AID 1117343;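 active = compounds that lower viability of the colon cancer cells in the luminescence readout, with no numeric limit stated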). The following applies: CellTiter-Glo luminescence; at 20 µM (top of the series) unless noted.
A short description of test [9]: NPC library primary testing for decreased DLD-1 cell viability via CellTiter-Glo (AID 1117346;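 active = compounds that lower survival of DLD-1 colon cancer cells in the luminescence readout, no cutoff given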). The following applies: DLD-1 viability, CellTiter-Glo luminescence; at 20 µM (top of the series).
Test [10] can be described thus: EMT-state selective cytotoxicity in co-culture – imaging, PC-3E GFP, TEM4-18 mCherry, primary screen (AID 1345086;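 active = compounds killing one labelled cell type while sparing the other, by normalised counts and ratio limits, not self-fluorescent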;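 as to all read-outs here: cells exposed to compound for 72 h before imaging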;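 as to red/green cell ratio (normalised): normalised mesenchymal count divided by normalised epithelial count so high means epithelial killing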). The following applies: PC-3E GFP / TEM4-18 mCherry co-culture, imaging cell counts, at 1 µM; for red/green cell ratio (normalised): actives lie on both sides, counts scaled to control wells, 1 = unselective.
Test [11] is described as follows: viability loss with induced miR-34 in A549 – imaging, A549 dox-inducible miR-34, nuclei and caspase counts, primary screen (AID 1347080;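 active = compounds whose cell count with miR-34 switched on is under 0.7 times the count with it off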). The following applies: A549 miR-34 inducible, Hoechst nuclei count, 48 h.
Test [12] in a line: MELAS cybrid and Rieske KO viability enhancers – cell-based, MELAS cybrids, Rieske KO mouse fibroblasts, CellTiter-Glo, primary screen (AID 1508586;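 active = mean z-score across replicates of 1.96 or higher in either the MELAS or the Rieske mutant cell line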;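 also: z relative to plate mean and SD of compound and empty wells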). The following applies: low glucose.
A short description of test [13]: compounds altering viability of human ES cells (AID 493140; call rule not given here;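 also: cells exposed to compounds for four days before counting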). The following applies: human embryonic stem cell survival screen; stronger effect = higher value.
The target of test [14] is NAD(+) hydrolase SARM1 (Homo sapiens) (UniProt Q6SZW1). Kind of test: blocking NAD cleavage by SARM1 SAM-TIR – cell lysate, NAD-Glo luminescence (AID 1508614;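 active = compound whose remaining NAD level is above about 45 nM, limit read from the data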;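 also: higher remaining NAD means stronger inhibition of SARM1 NADase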). The following applies: SAM-TIR HEK293T lysate NADase, at 1 µM, stronger effect = higher value.
Setting [15] is: measured here: epithelial PC-3E GFP cell survival.
Where [16] appears, read: measured here: mesenchymal TEM4-18 mCherry cell survival.
[17] abbreviates: stronger effect = lower value, cell number ratio, induced over uninduced.
Setting [18] is: measured here: relative caspase fold change +Dox/-Dox.
Where [19] appears, read: measured here: total cells with miR-34 induction, stronger effect = lower value.
[20] abbreviates: measured here: total cells without miR-34 induction.
Setting [21] is: MELAS cybrid survival, CellTiter-Glo 48 h, stronger effect = higher value.
The mark [22] stands for this setting: Rieske KO mouse fibroblast survival, CellTiter-Glo 72 h.

Sequence of NAD(+) hydrolase SARM1 (Homo sapiens) (Q6SZW1 whole entry, looked up): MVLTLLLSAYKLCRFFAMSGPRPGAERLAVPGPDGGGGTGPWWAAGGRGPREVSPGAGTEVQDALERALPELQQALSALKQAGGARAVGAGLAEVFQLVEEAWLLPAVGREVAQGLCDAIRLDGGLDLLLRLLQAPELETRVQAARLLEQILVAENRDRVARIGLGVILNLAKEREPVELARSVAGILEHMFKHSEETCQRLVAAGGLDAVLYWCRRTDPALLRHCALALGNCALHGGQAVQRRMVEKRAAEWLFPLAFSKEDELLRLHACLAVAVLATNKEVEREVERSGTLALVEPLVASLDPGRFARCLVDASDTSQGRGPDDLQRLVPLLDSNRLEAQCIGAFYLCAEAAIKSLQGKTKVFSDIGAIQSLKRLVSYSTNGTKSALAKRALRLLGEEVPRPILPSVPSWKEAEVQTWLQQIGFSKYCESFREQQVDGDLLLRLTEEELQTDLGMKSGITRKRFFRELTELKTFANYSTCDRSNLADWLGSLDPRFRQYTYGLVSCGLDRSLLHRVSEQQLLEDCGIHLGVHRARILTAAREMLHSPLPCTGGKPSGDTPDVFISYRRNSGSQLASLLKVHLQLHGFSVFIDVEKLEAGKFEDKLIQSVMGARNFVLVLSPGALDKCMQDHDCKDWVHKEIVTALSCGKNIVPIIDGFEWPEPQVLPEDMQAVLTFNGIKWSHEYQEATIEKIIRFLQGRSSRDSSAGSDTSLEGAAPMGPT

As to `CN(C)CC/C=C1\c2ccccc2Sc2ccc(Cl)cc21`, the parasite load remaining in [1] is 79% (inactive) and 61.2% (inactive) and 17.9% (inactive). Besides, the viability in [1] was 83.4% and 97.6% and 84.5%. Besides, the nuclear beta-catenin stimulation in test [2] (at 10 µM) is 1.8% (inactive); in test [2] (stimulation, at 2 µM), 0.5%. Also, the insulin secretion stimulation in test [3] was 20.8% (active). In addition, the viability decrease in test [4] was 51.1% (active). Also, in test [5], the tube area decrease is 42.6% (active). The GLP1 secretion stimulation in [6] is 15.7% (inactive). The inhibition of viability in [7] was 94.8% (active). Besides, the values for the viability decrease (inhibition) in [8] and in test [9] were 127% (active) and 98.6% (active), respectively. Further, the red/green cell ratio (normalised) in test [10] was 1.04 (inactive). Also, the normalised cell number was determined as 1.11 in [10] (setting [15]) and 1.16 in test [10] (setting [16]). The fold change in test [11] (setting [17]) is 0.848 (inactive) and 0.855 (inactive); in test [11] (setting [18]), 1.41 and 2.28. The cell count in test [11] (setting [19]) was 6900 and 9070; in test [11] (setting [20]) it was 8140 and 10600. Further, the figures for the z-score in test [12] (setting [21]) and in test [12] (setting [22]) were 0.287 (inactive) and 0.968, respectively.
With `C[C@H](O)C(=O)Nc1c(I)c(C(=O)NC(CO)CO)c(I)c(C(=O)NC(CO)CO)c1I`, the survival in test [13] was 3.75 (inactive). The parasite load remaining in test [1] was 99% (inactive). In addition, in [1], the viability came to 105%. The nuclear beta-catenin stimulation in test [2] (at 10 µM) is -2.7% (inactive); in test [2] (stimulation, at 2 µM), 2.4%. The insulin secretion stimulation in test [3] is 3.4% (inactive). For the same compound, the viability decrease in test [4] is 0.8% (inactive). The tube area decrease in test [5] was -18.2% (inactive). Further, the GLP1 secretion stimulation in [6] was 0.1% (inactive). Besides, the inhibition of viability in [7] was -1.3% (inactive). The viability decrease (inhibition) in [8] was 15% (inactive); in [9], -3.1% (inactive). Also, the red/green cell ratio (normalised) in [10] was 1.21 (inactive). Moreover, the normalised cell number in [10] (setting [15]) is 0.98; in [10] (setting [16]), 1.18. Besides, the values for the fold change in [11] (setting [17]) and in test [11] (setting [18]) were 0.849 (inactive) and 2.22, respectively. Moreover, the cell count stood at 8600 in [11] (setting [19]) and 10100 in [11] (setting [20]). The z-score in test [12] (setting [21]) is -0.551 (inactive); in test [12] (setting [22]) it was -0.888.
As to `Cc1cc2c(cc1S(N)(=O)=O)S(=O)(=O)CCC2`, in [13], the survival was 26.1 (inactive). In addition, in test [1], the parasite load remaining was 38.3% (inactive) and 103% (inactive). Besides, the viability in [1] is 50.2% and 93.9%. Further, the nuclear beta-catenin stimulation is -0.4% (inactive) in test [2] (at 10 µM) and 1% in test [2] (stimulation, at 2 µM). The insulin secretion stimulation in test [3] is 1.4% (inactive). Besides, the viability decrease in test [4] is -10.3% (inactive). Further, the tube area decrease in test [5] is 3.5% (inactive). Further, in test [6], the GLP1 secretion stimulation was -0.7% (inactive). Moreover, in test [7], the inhibition of viability is -0.03% (inactive). In addition, the values for the viability decrease (inhibition) in test [8] and in [9] were 3.2% (inactive) and -1.8% (inactive), respectively. For the same compound, in test [10], the red/green cell ratio (normalised) is 0.91 (inactive). For the same compound, the normalised cell number in test [10] (setting [15]) came to 0.86; in test [10] (setting [16]), 0.78. The values for the fold change in test [11] (setting [17]) and in test [11] (setting [18]) were 0.932 (inactive) and 1.01, respectively. The cell count in test [11] (setting [19]) stood at 8570; in test [11] (setting [20]), 9200. The figures for the z-score in test [12] (setting [21]) and in test [12] (setting [22]) were -0.881 (inactive) and 0.124, respectively. Also, the remaining NAD in [14] is 10 nM (inactive).
On to `CC(=O)Nc1c(I)c(NC(C)=O)c(I)c(C(=O)O)c1I`, for which the parasite load remaining in [1] is 58.9% (inactive). Moreover, the viability in [1] stood at 109%. In addition, the nuclear beta-catenin stimulation in test [2] (at 10 µM) is 1.6% (inactive); in test [2] (stimulation, at 2 µM) it was 7.7%. For the same compound, the insulin secretion stimulation in test [3] is 1.5% (inactive). In addition, in [4], the viability decrease is 2.3% (inactive). The tube area decrease in [5] was -9.3% (inactive). Besides, the GLP1 secretion stimulation in [6] is 4.3% (inactive). In addition, in [7], the inhibition of viability is 2% (inactive). The viability decrease (inhibition) was -30.8% (inactive) in [8] and -0.9% (inactive) in test [9]. Further, in test [10], the red/green cell ratio (normalised) is 1.17 (inactive). In addition, the normalised cell number in [10] (setting [15]) came out at 1.02; in test [10] (setting [16]) it was 1.19. The fold change in [11] (setting [17]) was 0.866 (inactive); in [11] (setting [18]), 2.21. Further, the cell count in test [11] (setting [19]) is 11200; in test [11] (setting [20]), 13000. The z-score is 0.0135 (inactive) in [12] (setting [21]) and 0.624 in test [12] (setting [22]). The remaining NAD in test [14] is 10 nM (inactive).
